IL-1B inflam inh = blocks inflammasome-driven IL-1 beta release; activity change, % at 57.5 µM; AID 743279; THP-1 LPS/ATP IL-1B secretion, AlphaLISA, 16 h; hits give low values; 360,000 tested, 4.7% active; in the data active means activity change below about -50%; inconclusive means mostly about -30% to -49%; further: on the % scale 0 is the no-effect control and ±100 the full control effect
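THP-1 cells pretreated 1 hr with compounds (up to 57.5 uM final), then stimulated with LPS (250 ng/mL final) plus ATP (1.25 mM final); secreted IL-1B measured by AlphaLISA after 16 hr, decreased signal indicating inhibition.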
TGFb SMAD3 inh = blocks TGF-b signaling | HepG2 CAGA-GFP TGF-b/SMAD3 reporter, GFP fluorescence, 18 h; TGF-beta stimulated, 500 pg/mL final | Potency, µM (top dose mostly 46.1 µM), inactives show at the top dose activity, negative = inhibition, most hits filed as inhibitors | 410,000 tested, 1.2% active; further: potency means the concentration at half of the fitted maximal effect; on the % scale 0 is the no-effect control and ±100 the full control effect; nearly all actives have a fitted effect of over 65% in size
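Inhibition was scored as loss of TGF-beta-induced (500 pg/mL final, 18 hours, 37 degrees C) GFP in HEPG2 cells carrying a CAGA-GFP reporter, in DMEM with 1% FBS. Well GFP was summed per cell; Activity was normalised to unstimulated and stimulated DMSO wells, then concentration-response fitting.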
TDP1 cell CPT = DT40-hTDP1 cell growth loss with CPT. AID 686979. chicken DT40 Tdp1-/-;hTDP1 cells + 20 nM CPT, ATP luminescence, 48 h. Potency, µM (doses to about 46.2 µM), inactives show at the top dose activity change, negative = growth inhibition, most hits filed as inhibitors. 420,000 tested, 12% active; further: potency means the concentration at half of the fitted maximal effect; on the % scale 0 is the no-effect control and ±100 the full control effect; nearly all actives have a fitted effect of over 55% in size
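Chicken DT40 Tdp1-/- cells stably complemented with human TDP1 were seeded at 400 cells/well in medium containing 20 nM camptothecin, exposed to pin-transferred compounds, and grown at 37 °C for at least 48 hr. Viability was read as ATP luminescence.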
HepG2 tox = HepG2 cytotoxicity, counter-screen for TGF-b inhibitors. Potency, µM (highest dose often 46.1 µM), for the others: at the highest dose activity change, negative = cytotoxicity, actives largely listed as cytotoxic. HepG2 CAGA-GFP viability, ATP luminescence, 18 h. 410,000 tested, 0.76% active; further: potency means the concentration at half of the fitted maximal effect
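HepG2 CAGA-GFP cells (1000/well, DMEM with 1% FBS) received compound, then TGF-beta at 500 pg/mL final, and were incubated 18 hours at 37 degrees C. Viability was read by CellTiter-Glo luminescence. Media-only wells were set as complete cell-killing and DMSO as no toxicity.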
DT40 TDP1 no CPT = qHTS for Inhibitors of human tyrosyl-DNA phosphodiesterase 1 (TDP1): qHTS in cells in absence of CPT; DT40 Tdp1-/- hTDP1 cells, no CPT, ATP luminescence, 48 h; Potency, µM (doses to about 46.2 µM), without a hit: at the highest dose activity change, negative = growth inhibition, most hits filed as inhibitors; 420,000 tested, 15% active; AID 686978, 2013; further: potency means the concentration at half of the fitted maximal effect; on the % scale 0 is the no-effect control and ±100 the full control effect; nearly all actives have a fitted effect of over 55% in size
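Growth kinetics read by CellTiter-Glo luminescence after ≥48 hr at 37 °C. Cells: DT40 Tdp1-/- stably carrying human TDP1, 400 per well, compound exposure in the absence of CPT (DMSO vehicle).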
TDP1 block = blocks human tyrosyl-DNA phosphodiesterase 1; Q9NUW8; recombinant TDP1, AlphaScreen DNA substrate cleavage; Potency, µM (top dose mostly 130 µM), for inactives: top-dose activity change, negative = inhibition, usual class: inhibitors; 350,000 tested, 0.28% active; AID 485290; further: potency means the concentration at half of the fitted maximal effect; on the % scale 0 is the no-effect control and ±100 the full control effect; nearly all actives have a fitted effect of over 40% in size
Target sequence (Q9NUW8 whole entry, looked up): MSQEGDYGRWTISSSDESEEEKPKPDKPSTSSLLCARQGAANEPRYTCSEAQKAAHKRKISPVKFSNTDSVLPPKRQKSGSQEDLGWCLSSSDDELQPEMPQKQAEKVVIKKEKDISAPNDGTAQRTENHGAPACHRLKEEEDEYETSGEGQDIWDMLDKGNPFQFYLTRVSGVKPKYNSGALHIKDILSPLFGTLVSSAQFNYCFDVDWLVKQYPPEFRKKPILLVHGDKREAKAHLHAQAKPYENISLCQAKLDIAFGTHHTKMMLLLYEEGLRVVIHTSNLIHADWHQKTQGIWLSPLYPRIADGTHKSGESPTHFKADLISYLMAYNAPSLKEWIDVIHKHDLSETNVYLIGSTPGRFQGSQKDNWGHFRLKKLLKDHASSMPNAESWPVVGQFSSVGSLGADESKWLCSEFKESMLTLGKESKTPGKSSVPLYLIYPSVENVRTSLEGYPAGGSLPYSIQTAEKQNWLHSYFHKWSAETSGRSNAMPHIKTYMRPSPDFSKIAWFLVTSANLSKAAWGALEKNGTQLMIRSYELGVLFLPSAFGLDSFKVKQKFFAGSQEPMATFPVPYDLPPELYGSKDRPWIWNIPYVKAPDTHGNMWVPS
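Tdp1 1 nM final; 15 min RT w/ cpd; substrate 15 nM, 5 min; beads 10 ug/ml, 10 min; AlphaScreen read. Neg ctrl: no enzyme.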
* hit, by the source's call; ? = inconclusive; . = no result shown; ! = not active in a repeat; [ ] = dose if it differs, or a comment. Shown are actives, neighbours in structure and some others; about 18% of the full set was active somewhere. Unless noted, the call rests on the fitted dose curve; in most records, active means well fitted curve in the direction sought with a large enough effect; inconclusive means small, poorly fitted or top-dose-only effect, or another doubt; inactive means no such curve, though single readings can be large; an effect the other way counts as inactive or inconclusive.

SMILES	IL-1B inflam inh	TGFb SMAD3 inh	TDP1 cell CPT	HepG2 tox	DT40 TDP1 no CPT	TDP1 block
CC(C)COc1cccc(C(=O)Nc2ccc(N3CCOCC3)cc2N2CCOCC2)c1	-27	-24%	?	6%	13µM*	1%
COc1ccc(NS(=O)(=O)c2cccc(NC(=O)NCCCl)c2)cc1	17	-4%	-27%	-13%	-29%	2%
Cc1ccc(NC(=O)C(Cc2ccccc2)n2cccc2)c(C)c1 (stereo not drawn)	.	-20%	15µM*	-22%	15µM*	1%
O=C(CCc1nc(-c2cccs2)no1)Nc1cccc([N+](=O)[O-])c1	.	0%	?	-26%	?	3%
CSCCC(=O)N1CCCC(CNC(=O)c2ccc(-c3ccccc3)cc2)C1 (stereo not drawn)	16	-25%	?	-17%	?	5%
CC(C)Oc1cc(F)ccc1-c1cc(C(=O)Nc2cccc(C(F)(F)F)c2)[nH]n1	-22	?	16µM*	-38%	?	.
Cc1ccc(NC(=O)c2cc3ccccc3o2)nc1	-96*	2%	0%	-5%	5%	.
O=C(NCCc1ccccc1Cl)c1cc(COc2ccc(F)cc2F)on1	-23	?	?	-35%	?	.
COC(=O)C1=CN(c2ccc(Oc3ccccc3)cc2)C(N)=C(C#N)C1c1ccc(-c2ccccc2)cc1 (stereo not drawn)	-11	.	?	.	?	.
COc1cc(C(=O)Nc2nonc2-c2ccc(C)c(C)c2)cc(OC)c1OC	.	31%	-14%	-16%	-1%	-3%
O=C1COc2cc(S(=O)(=O)CCC(=O)N3CCN(c4ccccc4)CC3)c(Cl)cc2N1	.	2%	.	-7%	.	3%
NC(N)=N/N=C/c1ccc(Cl)c(Cl)c1	-97*	?	13µM*	13µM*	16µM*	.
COc1ccc(C2c3ccc(O)cc3Oc3ncn(Cc4ccco4)c(=N)c32)cc1 (stereo not drawn)	?	6%	12µM*	-35%	21µM*	.
CSc1ccccc1NC(=O)CN(C)C(C)C(=O)NCc1ccc2c(c1)OCO2 (stereo not drawn)	0	-7%	-20%	-3%	2%	4%
COc1ccccc1-c1cncnc1NCc1cccnc1	.	.	-12%	.	-11%	25µM*
CCN(CC)S(=O)(=O)c1cc(C(=O)Nc2ccc(Cl)cn2)ccc1C	-54*	-7%	?	1%	16µM*	7%
CC[C@]12c3[nH]c4cc(-c5ccco5)ccc4c3CCN1C(=O)[C@@H](CC(=O)NCc1ccc(OC)c(OC)c1)C[C@@H]2C(=O)N1CCN(C(=O)C2CC2)CC1	?	?	?	-5%	?	1%[56.1 µM]
CCOC(=O)[C@]12CCC=C1N(Cc1ccc3c(c1)OCO3)C(=O)[C@H](CC(=O)NCc1cccc(C(F)(F)F)c1)C2	-8	.	21µM*	.	23µM*	.
CC(=O)Nc1ccc(C(=O)N2CCc3cc4c(cc3C2C)OCCCO4)cc1 (stereo not drawn)	11	-11%	?	-23%	18µM*	.
CC(C)CNC(=O)c1ccc(COc2ccc(Cl)cc2Cl)o1	?	8%	15µM*	-24%	21µM*	0%
CCOC1=C2[C@@H](CN(S(=O)(=O)c3ccc(C)cc3)[C@H]2c2ccc(CC)cc2)[C@H]2C(=O)N(C)C(=O)[C@H]2C1	-18	-9%	?	2%	?	.
OC[C@@H]1O[C@H](OC2[C@@H](O)[C@@H](O)[C@@H](O)O[C@@H]2CO)[C@H](O)[C@@H](O)[C@@H]1OC1O[C@H](CO)[C@@H](O)[C@H](O)[C@@H]1O (stereo partly drawn)	.	.	.	.	.	10%
Cc1cccc(CC(=O)N2CC(=O)Nc3ccc(C)cc3C2c2ccc(F)cc2)c1 (stereo not drawn)	.	-21%	?	-1%	?	15%
Cc1cccc2c(=O)n(C(=O)c3ccccc3)c(N)nc12	25	-10%	?	-25%	?	.
CCN(CC)CCCNC(=O)C1CCN(C(=O)c2cc3sccc3n2Cc2ccc(F)cc2)CC1	-1	?	-21%	-27%	-16%	1%
SMILES	IL-1B inflam inh	TGFb SMAD3 inh	TDP1 cell CPT	HepG2 tox	DT40 TDP1 no CPT	TDP1 block
O=C(c1ccc(CS(=O)Cc2ccc(Cl)cc2)o1)N1CCN(c2cccc(Cl)c2)CC1 (stereo not drawn)	-83*	?	?	-14%	-28%	7%
O=C(/C(=C(\O)c1ccccc1)c1nc2ccccc2[nH]1)c1ccccc1	?	-16%	-13%	-39%	?	.
O=C(Nc1ccc2ccccc2c1)C(C1CC1)n1c(=O)c(-c2cc3ccccc3[nH]2)nc2ccccc21 (stereo not drawn)	-15	.	?	.	?	.
FC(F)(F)c1cccc(NC(=S)N(CCCN2CCCC2)Cc2cccn2Cc2ccc(Cl)cc2)c1	-89*	?	?	13µM*	16µM*	8%
O=C(N/N=C/c1ccc(O)cc1O)c1ccncc1	176	14%	8.2µM*	21%	4.6µM*	.
COc1ccc2[nH]c(=O)c(CN(Cc3cccs3)C(=S)Nc3ccccc3)cc2c1	.	.	.	.	.	0%
COC(=O)c1ccc(NS(=O)(=O)c2cc3c4c(c2)CCN4C(=O)CC3)cc1	-8	-11%	-6%	-11%	?	.
Cc1cc(C)n(S(=O)(=O)c2cccc(Cl)c2Cl)n1	4	1%	-6%	1%	-21%	1%
Cc1ccc(Sc2ccc(NC(=O)CCl)cc2)c(C)c1	-67*	?	15µM*	-90%	18µM*	-3%
O=C(CSc1ncnc2c1cnn2-c1ccccc1)NC1CCCC1	-9	?	18µM*	-2%	23µM*	.
Cc1ccc(N(CC(=O)NCCSc2ccccc2)S(=O)(=O)c2ccc(F)cc2)cc1	.	?	?	-114%	9.2µM*	-3%[12.3 µM]
C/C(N)=C(/C#N)C(=O)CSc1nc(C2CCCCC2)n(-c2ccccc2)n1	-6	10%	13µM*!	3%	?	7%
CCOC(=O)Cn1c(CN(Cc2ccccc2)Cc2ccccc2)nc2c1c(=O)n(C)c(=O)n2C	29	0%	21µM*	-37%	?	3%
CCn1c(SCc2ccccc2)nnc1-c1cccs1	-22	-23%	18µM*	-21%	6.5µM*	0%
COc1ccc(OC)c(NC(=O)CSc2nc3[nH]c(=O)[nH]c(=O)c3s2)c1	17	-5%	2%	-3%	-7%	.
Cc1cc2ccccc2c[n+]1C1CCCCC1	.	?	1.4µM*	-35%	0.71µM*	.

From PubChem BioAssay
